Compound activity deposited in PubChem BioAssay by National Center for Advancing Translational Sciences (NCATS).
SW480 rerep = inducers of DNA re-replication in SW480 colon cancer cells. SW480 DNA re-replication, Hoechst DNA content imaging, 48 h. Potency, µM (series often up to 46.1 µM), without a hit: at the top dose re-replication activation, actives largely listed as activators. hit rate 1.8% among 340,000. AID 624297; further: % of control where 0% means no effect; nearly all actives have a fitted effect of over 55% in size
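Image-based read-out: total Hoechst fluorescence of nuclei (405 nm excitation, 500-530 nm emission), with hits raising the fraction of high-intensity nuclei. SW480 colon cells incubated 48 hr with compounds at 37 C.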
KB-3-1 cytotox = KB-3-1 parental cell cytotoxicity. KB-3-1 viability, CellTiter-Glo ATP luminescence, 72 h. Potency, µM (doses to about 46.1 µM), usual class: cytotoxic. hit rate 1.4% among 400,000; further: on the % scale 0 is the no-effect control and ±100 the full control effect; nearly all actives have a fitted effect of over 60% in size
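Using CellTiter-Glo luminescence, growth of non-resistant KB-3-1 adenocarcinoma cells is assessed 72 h after pin-tool compound addition at 37 °C. Normalized responses across the concentration series yield fitted curves.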
MCF10A rerep = DNA re-replication induction in MCF 10a cells | Potency, µM (titrated, usually from 46.1 µM), inactives show at the top dose activity, positive = re-replication, most hits filed as activators | MCF 10A DNA re-replication, Hoechst nuclear intensity, 48 h | hit rate 2.9% among 350,000 | AID 624296; further: % of control where 0% means no effect; nearly all actives have a fitted effect of over 50% in size
KB-V1 cytotox = kills drug-selected multidrug resistant KB-V1 cells. KB-V1 MDR cells viability, CellTiter-Glo, 72 h. Potency, µM (doses to about 46.1 µM), most hits filed as cytotoxic. hit rate 3.4% among 400,000; further: on the % scale 0 is the no-effect control and ±100 the full control effect; nearly all actives have a fitted effect of over 60% in size
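Cytotoxicity via CellTiter-Glo luminescence after 72 h compound exposure at 37 degrees C. Cells: drug-selected KB-V1 line, DMEM phenol-red free plus 10% FBS. Compounds tested at multiple concentrations; normalized data fitted to concentration-effect curves.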
ELG1 DNA repair = blocks ELG1-dependent DNA repair in HEK293T cells. HEK293T ELG1-luciferase reporter, luminescence, 16 h; DNA damage induced by 5-fluorouridine. Potency, µM (doses to about 46.1 µM), for the others: top-dose activity change, negative = inhibition, hits mostly inhibitors. hit rate 2.3% among 330,000. AID 504467; further: on the % scale 0 is the no-effect control and ±100 the full control effect; nearly all actives have a fitted effect of over 55% in size
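Luminescence from the luciferase reporter, measured 30 min after ONE-Glo reagent at room temperature, was the read-out. Beforehand, 2,000 cells per well were exposed for 16 hr at 37 °C to 5-fluorouridine together with compound or vehicle.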
An asterisk follows results filed as active; i = inactive; ? = inconclusive; nt = no result given; [ ] = dose if it differs, or a comment. This is a sample that favours compounds with a hit; in the whole collection about 8.1% have one here. The call rests on the fitted dose curve; in most records, active means well fitted curve in the direction sought with a large enough effect; inconclusive means small, poorly fitted or top-dose-only effect, or another doubt; inactive means no such curve, though single readings can be large; an effect the other way counts as inactive or inconclusive. Potency means the concentration at half of the fitted maximal effect.

SMILES	SW480 rerep	KB-3-1 cytotox	MCF10A rerep	KB-V1 cytotox	ELG1 DNA repair
COC(=O)C[C@@H]1C=C[C@H](NS(=O)(=O)c2cccc(F)c2)[C@@H](CO)O1	nt	i	nt	i	nt
CC(I)CCC(C)[n+]1cccc(I)c1 (stereo not given)	nt	i	nt	?	nt
Cc1ccc(C(=O)Nc2cccc(C(=O)NCc3ccco3)c2)cc1	2%	3.3µM*	11%	i	5%
Cc1cc2ccccn2c1C(C[N+](=O)[O-])c1ccc(N(C)C)cc1 (stereo not given)	25%	i	0%	i	4%
CCCn1c(N)c(N(CCOC)C(=O)c2ccc(N(C)S(=O)(=O)c3ccc(C)cc3)cc2)c(=O)[nH]c1=O	26%	?	0%	i	?
COc1ccc2cc3cc(C(=O)NCc4ccc5c(c4)OCO5)oc3nc2c1	-6%	i	8%	i	-14%
CCCc1nn2c(=O)cc(COC(=O)c3ccccc3NC(=O)c3cccs3)nc2s1	nt	i	nt	i	nt
Cc1ccc(N=Cc2c(C)[nH]n(-c3nc4ccccc4[nH]3)c2=O)cc1	-2%	8.2µM*	0%	6.5µM*	27%
Cc1ccc(Cn2c(C(CO)Nc3nc(-c4ccc(F)cc4)cs3)nc3ccccc32)cc1 (stereo not given)	18%	16µM*	?	i	nt
CCc1ccc(Nc2cnn(-c3nc4ccccc4s3)c(=O)c2Cl)cc1	-4%	i	8%	13µM*	?
CCN(CC)c1nc(Nc2ccccc2)nc(Oc2ccc(=O)[nH]n2)n1	-4%	i	18%	i	?
CC(C)c1ccc(-c2cc(C(=O)N3N=C(C(F)F)CC3(O)C(F)F)c3ccccc3n2)cc1 (stereo not given)	?	?	4.5µM*	?	?
COc1ccccc1NC(=O)/C(=C/c1cccs1)NC(=O)c1ccco1	4.6µM*	i	2%	i	2%
O=C(CSc1nnc(-c2cccs2)n1-c1ccccc1)N1CCCc2ccccc21	16%	i	?	16µM*	?
CCOc1ccc2[nH]c3c(N4CCc5ccccc5C4)ncnc3c2c1	?	?	9.2µM*	12µM*	18µM*
Oc1c(Br)cc(C=Nc2ccc3nc(-c4ccccc4)[nH]c3c2)c(O)c1Br	?	i	21µM*	i	?
CC(=O)Oc1ccc(N2C(=O)C3C4C=CC(CO)(O4)C3C2=O)cc1 (stereo not given)	?	i	?	i	19%
COCCCNC(=O)c1cccn2c(=O)c3cc4ccccc4cc3nc12	?	i	13µM*	4.1µM*	?
CC(C)(C)C1CCc2onc(C(=O)Nc3ccc(F)cc3F)c2C1 (stereo not given)	0%	i	-2%	23µM*	12%
C/C(=N\OCC(=O)NC12CC3CC(CC(C3)C1)C2)c1cc2ccccc2o1	?	i	21µM*	i	1%
CCc1nnc2c(NCc3cccc(OC)c3)nc3ccccc3n12	nt	i	nt	i	nt
COc1ccc(-c2csc3nc(-c4ccccc4OC)oc(=O)c23)cc1	16µM*	i	21µM*	i	-7%
O=C(CC1C(=O)NCCN1Cc1cccc(Oc2ccccc2)c1)NCCc1cnccn1 (stereo not given)	3.3µM*	i	4%	i	21%
CC(NC(=O)c1cc(S(=O)(=O)N2CCOCC2)cn1C)c1ccccc1 (stereo not given)	-10%	i	7%	i	0%
Cc1cccn2c(=O)c3cc(C(=O)NCCN4CCOCC4)c(=N)n(CCc4ccccc4)c3nc12	2.6µM*	i	2.6µM*	?	-27%
SMILES	SW480 rerep	KB-3-1 cytotox	MCF10A rerep	KB-V1 cytotox	ELG1 DNA repair
O=C(c1ccc(S(=O)(=O)c2ccccc2Cl)c([N+](=O)[O-])c1)N1CCN(Cc2ccccc2)CC1	21µM*	?	?	2.3µM*	23µM*
COc1ccccc1NC(=S)N(Cc1ccco1)Cc1cc2ccc(C)c(C)c2[nH]c1=O	?	0.92µM*	?	1.8µM*	?
Cc1ccc(S(=O)(=O)Oc2ccc3ccc(O)cc3c2)cc1	-17%	i	1µM*	?	8%
COc1ccccc1OCCn1c(CCNC(=O)C2CCCCC2)nc2ccccc21	nt	i	nt	i	nt
Cn1c(=O)n(Cc2ccccc2)c(=O)c2c1nc1n2CCCN1CCc1ccccc1	4%	i	?	2.3µM*	23µM*
CCOC(=O)COc1ccc([N+](=O)[O-])cc1-c1ccnc2cc(-c3ccc(C)cc3)nn12	nt	i	nt	i	nt
COC(=O)C1N2C(=O)N(C)[C@H](C(=O)OC)[C@H]2SC1(C)C (stereo not given in full)	nt	i	nt	i	nt
COc1cc(OC)c2c(-c3cccc(-c4ccc(C(C)=O)cc4)c3)cc(=O)oc2c1	4.1µM*	i	0.65µM*	i	-2%
COCCCN(Cc1cc(OC)c(OC)c(OC)c1)C(=S)Nc1cccc(Cl)c1	nt	i	nt	?	nt
O=C(/C=C/c1ccc2c(c1)OCO2)Nc1ccc(Cl)cn1	17%	?	15%	i	?
COc1ccc(NC(=O)CN(C)C(=O)c2cc(-c3ccccc3)nc3ccccc23)cc1	-1%	i	?	?	?
CCN=c1scc(-c2ccc3c(c2)NC(=O)CO3)n1N=C1CCCC1	2%	?	?	?	?
O=[N+]([O-])c1cccc(S(=O)(=O)NCCc2ccccc2)c1	-9%	i	9%	i	13%
NC(=O)NOCc1ccc(Cl)cc1Cl	-2%	i	-1%	?	17%
C[C@H]1CC[C@]2(O[C@@H](CCO)C[C@H](O)[C@H]2O)O1	-16%[9.22 µM]	i	4%	i	nt
CCc1cccc(C)c1NC(=O)NC1COc2ccccc2C1 (stereo not given)	nt	i	nt	i	nt
CCCOc1ncnc2c1[nH]c1ccc(OC)cc12	20%	?	8%	15µM*	?
Cc1cccc(C)c1NC(=O)Cn1nc(C)c2sc3ccccc3c2c1=O	nt	i	nt	i	nt
Cc1cccc(CC(=O)N2CCN(C(=O)c3ccco3)CC2)c1	19%	i	3%	i	4%
CC(C)(C)c1ccc(-c2nnc(NC(=O)Nc3ccc4ccccc4c3)s2)cc1	nt	?	nt	i	nt
Cc1cn2c(=O)cc(COC(=O)COc3ccc(F)cc3)nc2s1	nt	i	nt	i	nt
COc1ccc(/C=C2\CN(Cc3ccccc3)C/C(=C\c3ccc(OC)c(O)c3)C2=O)cc1O	3.7µM*	5.2µM*	?	i	?
